The values below come from PubChem BioAssay (NCI).

The panel holds about 83,000 compounds, 20% with a hit somewhere; the sample as a whole holds those more often.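 Compound tested at a single concentration for 48 hours in 96-well plates; a percent growth value below 10 was scored as active.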 A number with no mark means an inactive call. The source made the active and inactive calls.

For the first test, the system named is SNB-19 CNS. The test is described as follows: NCI-60 one-dose screen, 48 h (100 = growth as untreated, 0 = no growth, -100 = all killed). Conditions: 10 µM unless noted.
On to `COc1ccc(NC(=O)CSc2nnc(-c3ccc4nc(-c5ccccc5)[nH]c4c3)o2)cc1`, for which the growth is 102%.
In the case of `COc1ccc(N2C(=O)c3cc(Cl)ccc3NC2SCc2ccccc2)cc1` (stereo unspecified), the growth is 95.7%.
Regarding `O=C(CSc1nc2ccccc2c(=O)n1-c1ccccc1)Nc1ccc(-c2nc3ccc([N+](=O)[O-])cc3[nH]2)cc1`, the growth is 81.8%.
The same measure, in the same setting: the result for `O=C(NCCn1ccnc1)c1ccc(-c2nc3ccc4[nH]ncc4c3c3c2CCCC3)cc1` reads 55.6%; that for `CCCC(=O)NC(c1cccnc1)c1cc(C(C)(C)C)c2cccnc2c1O` (stereo unspecified), 31.6%.
Consider `NC(N)=Nc1ccc(Oc2cccc(Nc3ccc(Cl)cc3)c2)cn1`, for which the growth was 23.8%.
As to `O=C(CN1CCN(c2cc(=O)[nH]c3ccc(F)cc23)CC1)Nc1ccc(Cl)cc1`, the growth is 21.3%.
Same read-out and setting: the result for `C=C(C=O)[C@@H]1CC[C@]2(C)[C@H](C(=O)C=C3[C@H]4C[C@](C)(C(=O)OC)CC[C@]4(C)CC[C@]32C)[C@@]1(C)CCC#N` reads 30.7%.

In a further test the test system is U251 CNS. Described as above. Conditions: 10 µM unless noted.
In the case of `Cc1ccc(NC(=O)c2ccc(CN3CCN(C)CC3)cc2)cc1Oc1ccc(-c2[nH]nc3ncnc(N)c23)cc1`, the growth was 86.8%.
As for `CCCn1cnc2c(c1=N)C(c1ccc(Cl)cc1)c1sc3c(C)cccc3c1O2` (stereo unspecified), the growth is 19.4%.
On the same count and under the same terms, next, `C=C(C=O)[C@@H]1CC[C@]2(C)[C@H](CC=C3[C@H]4[C@@H](C)[C@H](C)CC[C@]4(C(=O)OC)CC[C@]32C)[C@@]1(C)CCC#N`: 5.57% (active); `NC(N)=Nc1ccc(Oc2cccc(NC(N)=Nc3ccc(I)cc3F)c2)cn1`: 46.1%.
For the compound `Cc1occc1-c1nc2s/c(=C/c3ccc(-c4cc(C(F)(F)F)ccc4Cl)o3)c(=O)n2n1`, the growth was 105%.
For the compound `C[C@H]1c2[nH]c3ccccc3c2C[C@H]2C(=O)N(CCCCCCC(=O)NO)CC(=O)N21`, the growth was 85.2%.
The same measure, in the same setting: the result for `COc1ccc(-c2cc(-c3ccc(Cl)cc3)c(C#N)c(=O)n2Cc2ccc(C(=O)O)cc2)cc1` reads 84.3%; that for `O=C1[C@H]2Cc3c([nH]c4ccccc34)[C@@H](c3ccc(Cl)cc3)N2C(=O)CN1C1CCN(Cc2ccccc2)CC1`, 63.7%; that for `COc1cc(-c2nn(C(C)(C)C)cc2-c2ccnc(NCCCNS(=O)(=O)c3ccc(C)cc3)n2)ccc1Cl`, 92.3%.
Take `CCCCNNC(=O)c1ccc(-c2cccc(F)c2F)cc1`: the growth is 36%.
Still for that read-out and setting: next, `CC1(C)CC[C@]2(C(=O)N3CCOCC3)CC[C@]3(C)C(=CC[C@@H]4[C@@]5(C)C/C(=C/c6ccccn6)C(=O)C(C)(C)[C@@H]5CC[C@]43C)[C@@H]2C1`: 80.7%; `O=S(=O)(NCCNc1nccc(-n2cnc3ccccc32)n1)c1ccc(Br)cc1`: 98.6%; `CC1(C)CC[C@]23CC[C@]4(C)[C@H](CC[C@@H]5[C@@]6(C)CCCN(CO)C(C)(C)[C@@H]6CC[C@]54C)[C@H]2[C@H]1OC3`: 32.5%.
Same read-out and setting: the result for `O=C1[C@H]2Cc3c([nH]c4ccccc34)[C@@H](c3ccc(Br)cc3)N2C(=O)CN1C1CCN(CC2CCCCC2)CC1` reads -90.8% (active).
Same read-out and setting: next, `COc1ccc([C@H]2c3[nH]c4ccccc4c3C[C@H]3C(=O)N(C4CCN(Cc5c(Cl)cccc5Cl)CC4)CC(=O)N23)c(OC)c1`: 95.8%.
Take `NS(=O)(=O)c1ccc(Nc2nc(Nc3ccccc3)nc3nnc(SCC(=O)NC4CCCCC4)n23)cc1`: the growth was 104%.
Still for that read-out and setting: next, `O=C(NNc1nc2cc(F)ccc2n2c(CN3CCC(O)C3)ccc12)c1cnccn1` (stereo unspecified): 19.9%; `CCN(CC)c1cn(-c2ccc(S(N)(=O)=O)cc2)nn1`: 100%; `O=[N+]([O-])c1cc(/C=N/Nc2nc(N/N=C/c3ccc(Cl)c([N+](=O)[O-])c3)nc(N3CCCCC3)n2)ccc1Cl`: 18.5%.
In the case of `CC(=O)Nc1cccc(Nc2nc(N[C@@H](C)c3ccccc3)c3ccccc3n2)c1`, the growth was 14.3%.
Same read-out and setting: next, `COc1ccc(COc2ccc(/C=C3\C(=O)Nc4ccccc43)cc2OC)cc1`: 109%; `CCNC(=O)Oc1ccc(/C(=C(/C)c2ccccc2)c2ccc(OCCN3CCCCCC3)cc2)cc1`: -44.6% (active).
Consider `COc1cc(/C=N/NC(=O)c2cn(C3CC3)c3c(OC)c(N4CC5CCCNC5C4)c(F)cc3c2=O)ccc1O` (stereo unspecified), for which the growth is -67% (active).
The same measure, in the same setting: the result for `CC(C)c1ccc(NCc2cn(-c3ccc(C(=O)O)cc3)nc2-c2cc(C(F)(F)F)cc(C(F)(F)F)c2)cc1` reads 86.2%.
As for `C[C@@H]1C[C@H]2C(=O)O[C@@H](C)C(NC(=O)[C@H](Cc3cc(F)cc(F)c3)NC(=O)Nc3ccc(Cl)cc3F)C(=O)N3CCC[C@H]3C(=O)N3CCCC[C@H]3C(=O)N[C@@H](CO)C(=O)N2C1` (stereo partly specified), the growth was 30%.
Same read-out and setting: next, `CC(=O)O[C@@H]1C(=O)N(c2cnccn2)[C@H]1c1ccccc1[N+](=O)[O-]`: -3.35% (active).
Still for that read-out and setting: next, `C=C1CC[C@@H]2[C@]3(C)COC(c4ccccc4)O[C@@H]3CC[C@@]2(C)[C@@H]1C/C=C1/C(=O)OC[C@H]1O` (stereo partly specified): 64.2%; `Nc1nc(-c2cccc([N+](=O)[O-])c2)c(N=Nc2cccc([N+](=O)[O-])c2)s1`: -43% (active).
The same measure, in the same setting: the result for `Nc1cc(F)ccc1NC(=O)c1ccc(NC(=O)C/C=C/c2cccnc2)cc1` reads 34.1%; that for `CCc1nn2c(C)cc(C)nc2c1Cc1ccc(/C=C/CN2CCN(CCOCCOCCN3CCN(C/C=C/c4ccc(Cc5c(CC)nn6c(C)cc(C)nc56)cc4)CC3)CC2)cc1`, -47% (active).
Consider `COc1ccc(NC(=O)CSc2nnc(-c3ccc4nc(-c5ccccc5)[nH]c4c3)o2)cc1`, for which the growth is 102%.
Regarding `COc1ccc(N2C(=O)c3cc(Cl)ccc3NC2SCc2ccccc2)cc1` (stereo unspecified), the growth was 99.4%.
Same read-out and setting: the result for `O=C(CSc1nc2ccccc2c(=O)n1-c1ccccc1)Nc1ccc(-c2nc3ccc([N+](=O)[O-])cc3[nH]2)cc1` reads 87.6%.
Same read-out and setting: next, `O=C(NCCn1ccnc1)c1ccc(-c2nc3ccc4[nH]ncc4c3c3c2CCCC3)cc1`: 58.6%; `CCCC(=O)NC(c1cccnc1)c1cc(C(C)(C)C)c2cccnc2c1O` (stereo unspecified): 18.6%; `NC(N)=Nc1ccc(Oc2cccc(Nc3ccc(Cl)cc3)c2)cn1`: -71.2% (active).
As to `O=C(CN1CCN(c2cc(=O)[nH]c3ccc(F)cc23)CC1)Nc1ccc(Cl)cc1`, the growth is 42.6%.
For `C=C(C=O)[C@@H]1CC[C@]2(C)[C@H](C(=O)C=C3[C@H]4C[C@](C)(C(=O)OC)CC[C@]4(C)CC[C@]32C)[C@@]1(C)CCC#N`, the growth is 2.98% (active).
